Methyltransferases: Primary Screen for Target Class Profiling of Small Molecule Inhibitors of Methyltransferases | purified enzyme, MTase-Glo SAH luminescence; stronger effect = lower value | calls only at 40 µM | hit rate 3.9% among 25,000; call rule not given here
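Each enzyme was assayed with SAM and its substrate. SAH formation detected by MTase-Glo luminescence; single-point 40 uM screen[…].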
MTase-Glo counter: Counterscreen for Target Class Profiling of Small Molecule Inhibitors of Methyltransferases; MTase-Glo coupled enzymes, SAH conversion luminescence, no MTase; hit rate 6% among 180; Potency, µM (top dose mostly 57.3 µM), for the others: at the highest dose activity change, negative = inhibition, actives largely listed as inhibitors; shares compounds with Methyltransferases; active = well fitted inhibition curve with a large enough effect; inconclusive = small, poorly fitted or top-dose-only effect; note: potency is the fitted concentration of half-maximal effect
Numbers without * were called inactive; i = inactive; ? = inconclusive; + = active, no number; [ ] = another dose, or the depositor's remark. Many of the other results were omitted from the sample, so hits are more common in it than they were. % is set by controls: 0 for no effect and ±100 for the full control effect.

SMILES	Methyltransferases	others
COc1ccc(-c2nn(-c3ccccc3C)cc2CN2CCCN(C)CC2)cc1F	i
COc1ccnc(-c2nnc3ccc(Nc4cc(OC)c(OC)c(OC)c4)nn23)c1	+	MTase-Glo counter=-4.1%[85.7 µM]
Cc1ccc(CNC(=O)Cn2nc3n(CC(C)C)c(=O)c4ccccc4n3c2=O)cc1	i
CCCCN1C(=O)c2cc(C(=O)Nc3cccc(CC)c3)nn2CC1(C)C(=O)NC1CCCC1 (centres undefined)	i
COc1ccc(CCN2CCN(CCCc3ccccc3)CC2)cc1OC	i
c1ccc(Nc2cc3c(cn2)NCCN(Cc2cccs2)C3)cc1	i
CCN1C(=O)c2cc(C(=O)NCCc3ccc(OC)c(OC)c3)nn2CC1(C)C(=O)NC1CCCC1 (centres undefined)	i
CCOC(=O)CNC(=O)N1CCn2cccc2C1C (centres undefined)	i
CCC(C)NC(=O)c1ccc2c(=O)n(C)c3nnc(SCC(=O)Nc4ccccc4OC)n3c2c1 (centres undefined)	i
CC1(C(=O)NCC2CCCO2)Cn2c(cc3ccccc32)C(=O)N1Cc1ccccc1Br (centres undefined)	i
Fc1ccccc1CN1CCNc2cnc(OCc3cccnc3)cc2C1	i
Cc1ccc([C@@H]2CN(c3cc(N4CCC(O)CC4)ncn3)C[C@H]2N(C)C)cc1	+	MTase-Glo counter=-3.1%
COc1ccc2nc([C@H]3CCN(Cc4cccnc4)C3)[nH]c2c1	i
COC(=O)c1cc2n(n1)CC(C)(C(=O)NC1CCCCCC1)N(Cc1ccccc1Cl)C2=O (centres undefined)	i
O=[S+]1([O-])NC2(CCN(Cc3ccccc3C(F)(F)F)C2)CNc2ccccc21 (centres undefined)	i
CCNc1nc2c(s1)C(c1cccc(F)c1)CC(=O)N2 (centres undefined)	+	MTase-Glo counter=?
Cn1cc(-c2ccncc2)cc1C(=O)N1CCN(c2ccc(F)cc2)CC1	i
Cc1cc(Cl)ccc1NC1CN(C(=O)OC(C)(C)C)C1	i
CCOC(=O)c1cc2n(n1)CC(C)(C(=O)NC1CCCC1)N(Cc1cccc(F)c1)C2=O (centres undefined)	i
CN(C)c1ccc(CN2C(=O)c3nc4ccccc4n3CC2(C)C(=O)NCc2ccccc2)cc1 (centres undefined)	i
CCCn1cc(C(=O)N2C[C@@H](N(C)C)[C@H](c3ccc(C)cc3)C2)c(C)n1	i
CN(C)c1cc(N2CCCC(NC(=O)C3CCC3)C2)ncn1 (centres undefined)	i
COc1ccc(OC)c(CN2CCC3(CC2)Nc2ccccc2NC3=O)c1	i
COc1ccc(-c2nnc3n(Cc4ccccc4)c(=O)c4ccccc4n23)cc1OC	i
CC(C)CNc1ccc2c(n1)C(C)(C(=O)NCc1cccnc1)CN(Cc1ccccc1)C2 (centres undefined)	i
SMILES	Methyltransferases	others
COc1cncc(Nc2ncc(-c3ccccc3OC)c3c2OCC3)c1	+	MTase-Glo counter=-2.8%[85.7 µM]
CCOc1cc2c(cn1)NCCN(Cc1ccncc1Cl)C2	i
CN(C)c1nc2c(c(N3C[C@@H](CN4CCCC4)[C@@H](CO)C3)n1)CCCC2	+	MTase-Glo counter=13.6µM*
Cc1ccc(Cn2nc3n(CCc4ccccc4)c(=O)c4ccccc4n3c2=O)cc1	i
COc1cccc(OC)c1-c1cc(C(=O)N[C@@H](CC(C)C)C(=O)O)nn1-c1ccnc2cc(Cl)ccc12	i
CC(C)c1nccn1CCCNC(=O)c1ccc(N2CCCC(CO)C2)nc1 (centres undefined)	+	MTase-Glo counter=0.9%
COc1ccc(CN2C(=O)c3cc(-c4ccccc4)nn3CC2(C)C(=O)NCc2ccccc2)cc1OC (centres undefined)	i
Cc1cc(C)cc(NS(=O)(=O)c2cc3[nH]c(=O)[nH]c3cc2C)c1	i
CC(=O)Nc1c2n(c3ccccc13)CC(C)(C(=O)NC1CCCC1)N(C1CCCC1)C2=O (centres undefined)	i
COc1ccc(C(C)NC(=O)c2c(C)sc3ccn(C)c(=O)c23)cc1 (centres undefined)	i
O=C(CCn1ccc2cc(S(=O)(=O)N3CCCC3)ccc21)NCc1ccccn1	i
COc1ccc(CNC(=O)O[C@H]2COCCN(c3nc4ccccc4o3)C2)cc1	i
COc1ccccc1CNC(=O)C1(C)Cn2c(cc3ccccc32)C(=O)N1Cc1ccccc1Cl (centres undefined)	i
CC(C)CNC(=O)c1ccc2c(=O)n(CC(C)C)c3nn(C)c(=O)n3c2c1	i
CCCNc1cc(N2CCC(CCC(=O)NCCN3CCCCCC3)CC2)ncn1	+	MTase-Glo counter=1.0%
Cc1nc(CCNc2cc(C3CC(O)C3)nc(N)n2)nc2c1CCC2 (centres undefined)	i
Cc1ccc(Cl)cc1N1C(=O)c2cc(C(C)C)nn2CC1(C)C(=O)NC1CCCCC1 (centres undefined)	i
COc1cccc(CNC(=O)c2c(C)noc2-c2ccccc2OC)c1	i
COc1ccc(-c2cc3n(n2)CC(C)(C(=O)NC2CCCCC2)N(Cc2ccco2)C3=O)cc1 (centres undefined)	i
CCOc1ccc(CCNC(=O)c2cc3n(n2)CC(C)(C(=O)NC2CCCC2)N(CC)C3=O)cc1 (centres undefined)	i
CN1CCCCC1CCNC(=O)c1ccc(N2CCOCC2)nc1 (centres undefined)	i
CC1CCCC(NC(=O)Cn2ccc3cc(S(=O)(=O)N4CCCC4)ccc32)C1C (centres undefined)	i
O=C(Cn1nc2n(CCc3ccccc3)c(=O)c3ccccc3n2c1=O)c1ccc(F)cc1	i
CC(C)Cn1c(=O)c2ccc(C(=O)NC3CCCC3)cc2n2c(=O)n(CC(=O)NC(C)(C)C)nc12	i
O=C1c2cc(N3CCOCC3)nc(-c3cccc(CO)c3)c2CN1c1ccccc1	i
SMILES	Methyltransferases	others
CNc1cc(C2CC(NC(=O)COc3ccc(Cl)cc3C)C2)nc(N)n1 (centres undefined)	+	MTase-Glo counter=2.71µM*
COc1ccc(-c2cc3c(cn2)CN(CCc2ccccc2)CCN3)cc1OC	+	MTase-Glo counter=?
O=C(NCCc1c[nH]c2ccc(Cl)cc12)c1cc2n(n1)CCCN(Cc1ccccc1)C2=O	i
Cc1sc2ccn(CC(C)C)c(=O)c2c1C(=O)N1CCCCC1	i
CC(C)NC(=O)NC1CC2(CCN(C(=O)Cc3ccc(O)cc3)CC2)c2ccccc21 (centres undefined)	i
COc1ccc(OC)c(CN2CCNc3cc(-c4ccnc(C)c4)ncc3C2)c1	+	MTase-Glo counter=4.5%[85.7 µM]
CN1C(=O)c2cc(C(=O)N3CCOCC3)nn2CC1(C)C(=O)NCc1ccccc1 (centres undefined)	i
CCn1cc(CNc2ccc(-c3ccccc3OC)nn2)cn1	i
c1ccc(CCN2CCNc3cc(NCc4cccnc4)ncc3C2)cc1	+	MTase-Glo counter=?
CCCCN(C)C(=O)c1c(C)sc2ccn(CCC)c(=O)c12	+	MTase-Glo counter=-1.1%
CCCn1c(=O)c2cc(F)ccc2n2c(SCc3ccc(F)cc3)nnc12	i
O=C1NC2(CCN(Cc3ccccc3)C2)COc2ccccc21 (centres undefined)	i
CCCN1C(=O)c2cc3occc3n2CC1(C)C(=O)NC1CCCCCC1 (centres undefined)	i

Source: PubChem BioAssay
